In PubChem BioAssay (NCI) one finds growth inhibition data, which are given here for 40 compounds.

The panel holds about 79,000 compounds, 15% with a hit somewhere; the sample as a whole holds those more often. Values without a mark were called inactive. Cut-off read from the data, not from the text of the source: active = growth inhibition above about 70%; inactive = the rest.

One experiment can be described thus: NCI Yeast Anticancer Drug Screen. Data for the rad50 strain (AID 155).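 Note: 0% = growth of vehicle-only cultures of the same strain.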 The following applies: S. cerevisiae rad50 strain growth inhibition; at 50.0 µM; hits give high values. The method in brief:
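Relative growth inhibition (compound vs vehicle) was measured in yeast with a defined repair-gene alteration.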
With `O=C(O)c1cc2ccccc2o1`, the growth inhibition was 11.6%.

Take `O=C(O)CNC(=O)C(Cc1ccccc1)NC(=O)CNC(=O)C(CSC(c1ccccc1)c1ccccc1)NC(=O)C(CSC(c1ccccc1)(c1ccccc1)c1ccccc1)N1C(=O)c2ccccc2C1=O` (stereo not given): the growth inhibition was 1.5%.

As for `CC(=O)N1CCC23C(=O)CC4C(=CCOC5CC(=O)N(c6ccccc62)C3C54)C1` (stereo not given), the growth inhibition is -19.1%.

On to `CCCCCCCN1C(=O)C(O)(c2ccc(C3(O)C(=O)N(CCCCCCC)c4ccccc43)s2)c2ccccc21` (stereo not given), for which the growth inhibition was 9.35%.

Regarding `CC(=O)C1C(=O)C(=O)N(c2ccc([N+](=O)[O-])cc2)C1=O` (stereo not given), the growth inhibition was -26.9%.

Consider `Cc1cc([N+](=O)[O-])c2ncccc2c1`, for which the growth inhibition is -12.3%.

Turning to `CC(=O)c1cccc(NC(=O)OCC2CC3C=CC2C3)c1` (stereo not given), the growth inhibition is 25.4%.

On to `Nc1cc(Cl)c2c(c1)C(=O)c1ccccc1-2`, for which the growth inhibition was -2.45%.

Turning to `CN(CCSSCCN(C)/N=C/c1ccccc1)/N=C/c1ccccc1`, the growth inhibition is -30.6%.

Turning to `Cc1cc(C)n(-c2ccnc(-n3nc(C)cc3C)n2)n1`, the growth inhibition is 22%.

Consider `CCO/C=C1/N=C(c2ccccc2Cl)OC1=O`, for which the growth inhibition is 10.2%.

As to `COc1ccc(C2NC(C(=O)O)Cc3c2[nH]c2ccccc32)cc1OC` (stereo not given), the growth inhibition is -12.2%.

For the compound `O=C(Cc1nc2ccccc2[nH]c1=O)c1cccnc1`, the growth inhibition is -0.5%.

`CC(=O)NC1C(OC2C(CO)OC(OCC3OC(n4ccc(N)nc4=O)C(O)C3O)C(NC(C)=O)C2O)OC(CO)C(O)C1O` (stereo not given): the growth inhibition is 31.9%.

For the compound `C#C[C@@H](CCCC)OC(=O)N[C@H](C)c1ccccc1`, the growth inhibition is 58.9%.

In the case of `O=C(Nc1cc(C(F)(F)F)ccc1Cl)C(=O)C(C(=O)c1ccc2ccccc2c1)C1OC(=O)c2ccccc21` (stereo not given), the growth inhibition was 35%.

For the compound `Cc1n[n+](CC(=O)c2ccccc2)c2sc(N)nn12`, the growth inhibition was -55.8%.

Consider `CC12CCC(C/C1=N\N=C(N)N)C2(C)C` (stereo not given), for which the growth inhibition is 7.55%.

With `CC(=O)Nc1cc(Cl)ccc1C`, the growth inhibition was 39.7%.

Consider `C1=Nc2ccccc2/C1=C/c1ccc2c(c1)OCO2`, for which the growth inhibition is 24.3%.

On to `CC(C)=C=CC(C)(C)NS(=O)(=O)NC(C)(C)C=C=C(C)C`, for which the growth inhibition was 12.5%.

Regarding `ClCCOCc1ccc(Cl)c(Cl)c1`, the growth inhibition was 8.8%.

In the case of `COC(=O)C1(C(C(=O)c2ccccc2)c2ccccc2)NC(=S)NC(=O)C1C#N` (stereo not given), the growth inhibition was -14.4%.

Take `O=C1CCCC2=C1C(c1ccc(Cl)c(Cl)c1)C1=C(CCCC1=O)O2`: the growth inhibition was 1.05%.

With `CCOC(=O)CCOc1ccccc1`, the growth inhibition was 8%.

Take `CCOP(=O)(OCCN(C)C)C(c1ccccc1)c1ccccc1` (stereo not given): the growth inhibition was 19.9%.

With `Nc1nc(N)c2cc(CNc3ccc(C(=O)NC(C(=O)O)C(=O)O)cc3)ccc2n1`, the growth inhibition is -39.1%.

`CCC1(CC)C(=O)OC(=O)C1(CC)CC`: the growth inhibition is -6.05%.

Regarding `O=[N+]([O-])c1ccc(N=NN2CCOCC2)cc1`, the growth inhibition is -0.55%.

For `CCc1ccc2c(c1)/C(=N\NC(N)=O)CCC2`, the growth inhibition is -11.2%.

Consider `C/C(=N\NC(=O)CCCCC(=O)N/N=C(\C)c1ccc(C)cc1)c1ccc(C)cc1`, for which the growth inhibition was -3.65%.

Consider `Fc1ccc(-c2ncc(-c3ccccc3)o2)cc1`, for which the growth inhibition is 0.95%.

For the compound `O=CNC1(CO)CCCCC1`, the growth inhibition was -2.4%.

Turning to `CN(C)c1ncnc2c1ncn2CC(O)CN` (stereo not given), the growth inhibition is -7.9%.

Regarding `COc1cc(C2CC(C)(N3CCCC3)Oc3cc4c(cc32)OCO4)cc(OC)c1OC` (stereo not given), the growth inhibition is 1.2%.

As to `Cc1cc2ccccc2n1CC(=O)N1CCCC1`, the growth inhibition was -14.8%.

For the compound `Cc1ccccc1CN`, the growth inhibition is 28.9%.

Regarding `CCn1c2c(c3ccccc31)[C@@H](c1ccc(Cl)cc1)CC1C(=O)N(c3ccccc3)C(=O)C21` (stereo not given in full), the growth inhibition is 17.8%.

With `COC(=O)c1noc2c1CSC1=C2CS(=O)(=O)c2ccccc21`, the growth inhibition was 16.4%.

Take `COC1OC(C(C)Br)C2OC(C)(C)OC12` (stereo not given): the growth inhibition is 7.1%.

The nature of the next experiment: NCI Yeast Anticancer Drug Screen. Data for the mec2-1 strain (AID 157). The following applies: S. cerevisiae mec2-1 strain, at 50.0 µM, hits give high values. The method in brief:
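Vehicle-treated cultures served as reference for growth inhibition of compound-exposed mec2-1 yeast.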
As for `O=C(O)c1cc2ccccc2o1`, the growth inhibition was 0.95%.

For `O=C(O)CNC(=O)C(Cc1ccccc1)NC(=O)CNC(=O)C(CSC(c1ccccc1)c1ccccc1)NC(=O)C(CSC(c1ccccc1)(c1ccccc1)c1ccccc1)N1C(=O)c2ccccc2C1=O` (stereo not given), the growth inhibition was 14.1%.

`CC(=O)N1CCC23C(=O)CC4C(=CCOC5CC(=O)N(c6ccccc62)C3C54)C1` (stereo not given): the growth inhibition is -23.9%.

Regarding `CCCCCCCN1C(=O)C(O)(c2ccc(C3(O)C(=O)N(CCCCCCC)c4ccccc43)s2)c2ccccc21` (stereo not given), the growth inhibition was 10.9%.

Consider `CC(=O)C1C(=O)C(=O)N(c2ccc([N+](=O)[O-])cc2)C1=O` (stereo not given), for which the growth inhibition was -37.4%.

Regarding `Cc1cc([N+](=O)[O-])c2ncccc2c1`, the growth inhibition was -7.7%.

Consider `CC(=O)c1cccc(NC(=O)OCC2CC3C=CC2C3)c1` (stereo not given), for which the growth inhibition is 27.1%.

For the compound `Nc1cc(Cl)c2c(c1)C(=O)c1ccccc1-2`, the growth inhibition was 0.7%.

`CN(CCSSCCN(C)/N=C/c1ccccc1)/N=C/c1ccccc1`: the growth inhibition is -10%.

As to `Cc1cc(C)n(-c2ccnc(-n3nc(C)cc3C)n2)n1`, the growth inhibition was 23.9%.

As for `CCO/C=C1/N=C(c2ccccc2Cl)OC1=O`, the growth inhibition is 5.25%.

For `COc1ccc(C2NC(C(=O)O)Cc3c2[nH]c2ccccc32)cc1OC` (stereo not given), the growth inhibition was -5.6%.

Consider `O=C(Cc1nc2ccccc2[nH]c1=O)c1cccnc1`, for which the growth inhibition was 8.25%.

As for `CC(=O)NC1C(OC2C(CO)OC(OCC3OC(n4ccc(N)nc4=O)C(O)C3O)C(NC(C)=O)C2O)OC(CO)C(O)C1O` (stereo not given), the growth inhibition is 48.4%.

Regarding `C#C[C@@H](CCCC)OC(=O)N[C@H](C)c1ccccc1`, the growth inhibition is 49.6%.

In the case of `O=C(Nc1cc(C(F)(F)F)ccc1Cl)C(=O)C(C(=O)c1ccc2ccccc2c1)C1OC(=O)c2ccccc21` (stereo not given), the growth inhibition was 24.4%.

As to `Cc1n[n+](CC(=O)c2ccccc2)c2sc(N)nn12`, the growth inhibition is -31.4%.

On to `CC12CCC(C/C1=N\N=C(N)N)C2(C)C` (stereo not given), for which the growth inhibition is -4%.

Turning to `CC(=O)Nc1cc(Cl)ccc1C`, the growth inhibition is 29.9%.

In the case of `C1=Nc2ccccc2/C1=C/c1ccc2c(c1)OCO2`, the growth inhibition is 11.7%.

Take `CC(C)=C=CC(C)(C)NS(=O)(=O)NC(C)(C)C=C=C(C)C`: the growth inhibition is -9.85%.

On to `ClCCOCc1ccc(Cl)c(Cl)c1`, for which the growth inhibition was -16.9%.

`COC(=O)C1(C(C(=O)c2ccccc2)c2ccccc2)NC(=S)NC(=O)C1C#N` (stereo not given): the growth inhibition is 10.2%.

`O=C1CCCC2=C1C(c1ccc(Cl)c(Cl)c1)C1=C(CCCC1=O)O2`: the growth inhibition is 7.05%.

For `CCOC(=O)CCOc1ccccc1`, the growth inhibition is 9.1%.

`CCOP(=O)(OCCN(C)C)C(c1ccccc1)c1ccccc1` (stereo not given): the growth inhibition was -3.85%.

On to `Nc1nc(N)c2cc(CNc3ccc(C(=O)NC(C(=O)O)C(=O)O)cc3)ccc2n1`, for which the growth inhibition was 8.1%.

For `CCC1(CC)C(=O)OC(=O)C1(CC)CC`, the growth inhibition was 6.7%.

For the compound `O=[N+]([O-])c1ccc(N=NN2CCOCC2)cc1`, the growth inhibition was 3.5%.

For the compound `CCc1ccc2c(c1)/C(=N\NC(N)=O)CCC2`, the growth inhibition was 13.5%.

Take `C/C(=N\NC(=O)CCCCC(=O)N/N=C(\C)c1ccc(C)cc1)c1ccc(C)cc1`: the growth inhibition was -11.3%.

For the compound `Fc1ccc(-c2ncc(-c3ccccc3)o2)cc1`, the growth inhibition is -22.9%.

`O=CNC1(CO)CCCCC1`: the growth inhibition is -3.4%.

Consider `CN(C)c1ncnc2c1ncn2CC(O)CN` (stereo not given), for which the growth inhibition is -8.65%.

On to `COc1cc(C2CC(C)(N3CCCC3)Oc3cc4c(cc32)OCO4)cc(OC)c1OC` (stereo not given), for which the growth inhibition is -1.6%.

`Cc1cc2ccccc2n1CC(=O)N1CCCC1`: the growth inhibition was -28.6%.

Turning to `Cc1ccccc1CN`, the growth inhibition is 3.05%.

With `CCn1c2c(c3ccccc31)[C@@H](c1ccc(Cl)cc1)CC1C(=O)N(c3ccccc3)C(=O)C21` (stereo not given in full), the growth inhibition is 33.3%.

`COC(=O)c1noc2c1CSC1=C2CS(=O)(=O)c2ccccc21`: the growth inhibition is 22%.

In the case of `COC1OC(C(C)Br)C2OC(C)(C)OC12` (stereo not given), the growth inhibition is 21.4%.
